# Results reported in PubChem BioAssay (EPA / NIEHS).
# Inconclusive results are not listed. Calls of active or inactive are those of the source. Rule for the calls, unless noted: active = hit-call score of the fitted dose curve at least 0.9, where 1 is the maximum; inconclusive = response in the unintended direction; inactive = score below 0.9.
# Columns and labels:
# [1] = test system: Thyroperoxidase (TPO), gene 54314; experiment: CCTE_Simmons_AUR_rTPO: CCTE's Amplex UltraRed Assay for Thyroperoxidase (TPO) Inhibition, Simmons Lab (AID 2283662);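 for AC50: potency for loss of signal meaning inhibition of peroxidase activity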
# In short: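 Rat thyroid microsomes (5 ug protein) with 25 uM Amplex UltraRed and 300 uM H2O2 in 200 mM phosphate buffer, 30 min at 37C in dark; fluorescence 544/590 nm. Eight concentrations, 5 nM–87.5 uM final, 0.5% DMSO, triplicate biological replicates.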
# [2] = CCTE_Simmons_CellTiterGLO_HEK293T: Viability Assessment in CCTE's Assays for Thyroperoxidase (TPO) Inhibition, Simmons Lab (AID 2283665);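 for AC50: cells exposed to compound for 24 h before readout; actives reduce ATP signal below DMSO vehicle meaning cytotoxicity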
# In short: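 HEK293T cells in DMEM with 1% FBS were dosed with 8 concentrations (5 nM–87.5 uM final, 0.5% DMSO) for 24 hr at 37C; ATP content was read by CellTiter-Glo luminescence, loss-of-signal versus DMSO, three biological replicates.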
# [3] = biological target: Luciferin 4-monooxygenase (Photinus pyralis) (UniProt P08659); experiment: CCTE_Simmons_QuantiLum_inhib_2: CCTE's Firefly Luciferase Inhibition Assay, Simmons Lab (AID 2283767)
# In short: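 Recombinant firefly luciferase (5 ng/well, 200 mM potassium phosphate with 1 mg/ml BSA) was exposed to 8 concentrations from 5 nM to 87.5 uM (final, 0.5% DMSO) for 30 min at 37C in the dark. Loss of luminescence versus DMSO was read after injecting D-luciferin/ATP-analogue reagent.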
# [4] = biological target: Cellular tumor antigen p53 (Homo sapiens) (UniProt P04637); experiment: TOX21_p53_BLA_p4_ratio: Tox21 HCT-116 p53 Agonism Beta-lactamase Assay, Ratio, Phase 4 (AID 2283601)
# In short: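 HCT-116 p53 beta-lactamase reporter cells (4000/well) preincubated 5 h, then compound (217-fold dilution of DMSO stock) for 16 h at 37C. CCF4-AM substrate added 2 h at room temperature; 460/530 nm emission ratio fitted upward versus DMSO.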
# [5] = ACEA_ER_AUC_viability: ACEA Biosciences xCELLigence Real-Time Cell Analysis on Estrogen Receptor Agonism for Viability (AID 2283782);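 note: continuous compound exposure with impedance area under curve over 80 h; hit means loss of impedance signal meaning reduced cell growth or viability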
# In short: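 T47D cells preconditioned in phenol red-free RPMI with charcoal-stripped FBS, then dosed with 8-point 1:4 series from 100 uM (up to 0.5% DMSO). Impedance monitored up to ~80 h; area-under-curve loss versus DMSO taken as viability.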
# [6] = TOX21_p53_BLA_p5_viability: Viability Assessment in the Tox21 HCT-116 p53 Agonism Beta-lactamase Assay, Phase 5 (AID 2283600)
# In short: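 HCT-116 p53 beta-lactamase reporter cells, 4000/well, were exposed to compound (pin transfer, 217-fold dilution) for 16 hours at 37C. Cellular ATP was read by CellTiter-Glo luminescence after 30 min at room temperature.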
# [7] = CCTE_Harrill_HTTr_Viability_MCF7: CCTE's 6-hour Cell Viability Assessment for the High-Throughput Transcriptomics (HTTr) Platform, in MCF-7 cells cultured in DMEM + 10% fetal bovine serum, Harrill Lab (AID 2284010; active = hit-call score of the fitted dose curve at least 0.9, where 1 is the maximum; inactive = score below 0.9)
# In short: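 Membrane integrity was scored by high-content imaging of propidium iodide dye exclusion after a 6 h exposure across an eight-point dilution series. Data were fitted bidirectionally relative to DMSO as negative control and baseline.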
# [8] = CCTE_Harrill_HTTr_Apoptosis_MCF7: CCTE's 6-hour Apoptosis Assessment for the High-Throughput Transcriptomics (HTTr) Platform, in MCF-7 cells cultured in DMEM + 10% fetal bovine serum, Harrill Lab (AID 2284011; active = hit-call score of the fitted dose curve at least 0.9, where 1 is the maximum; inactive = score below 0.9)
# In short: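 MCF-7 cells in DMEM + 10% FBS exposed 6 h to chemicals over an eight-point dilution series. Caspase-3/7 activation imaged by high-content CellEvent Green staining; fitted bidirectionally versus DMSO.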
# [9] = CCTE_Harrill_HTTr_CellCount_MCF7: CCTE's Cell Proliferation Assessment for the High-Throughput Transcriptomics (HTTr) Platform, Harrill Lab (AID 2284012);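 note: intended direction is loss of nuclei count meaning fewer cells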
# In short: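 MCF-7 cells were exposed for 6 h to an eight-point dilution series; Hoechst-labeled nuclei were counted by high content imaging. Curves were fitted bidirectionally against DMSO as negative control and baseline, with signal loss indicating reduced cell count.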
# Sequence of Luciferin 4-monooxygenase (Photinus pyralis) (P08659 whole entry, looked up): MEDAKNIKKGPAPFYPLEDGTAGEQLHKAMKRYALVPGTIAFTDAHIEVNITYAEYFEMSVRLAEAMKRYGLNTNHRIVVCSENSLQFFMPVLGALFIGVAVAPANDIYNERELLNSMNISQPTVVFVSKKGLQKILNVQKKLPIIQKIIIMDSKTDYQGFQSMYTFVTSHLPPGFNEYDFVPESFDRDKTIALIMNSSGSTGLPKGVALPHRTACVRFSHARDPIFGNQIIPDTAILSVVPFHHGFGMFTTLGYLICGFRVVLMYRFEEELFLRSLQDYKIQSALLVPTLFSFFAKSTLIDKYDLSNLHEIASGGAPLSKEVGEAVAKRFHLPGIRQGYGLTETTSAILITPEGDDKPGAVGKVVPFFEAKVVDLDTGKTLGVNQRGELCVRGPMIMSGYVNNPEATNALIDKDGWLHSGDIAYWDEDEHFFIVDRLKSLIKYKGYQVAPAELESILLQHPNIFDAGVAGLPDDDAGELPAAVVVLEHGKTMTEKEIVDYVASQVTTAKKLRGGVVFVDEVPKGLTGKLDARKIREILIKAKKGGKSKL
# Sequence of Cellular tumor antigen p53 (Homo sapiens) (P04637 whole entry, looked up): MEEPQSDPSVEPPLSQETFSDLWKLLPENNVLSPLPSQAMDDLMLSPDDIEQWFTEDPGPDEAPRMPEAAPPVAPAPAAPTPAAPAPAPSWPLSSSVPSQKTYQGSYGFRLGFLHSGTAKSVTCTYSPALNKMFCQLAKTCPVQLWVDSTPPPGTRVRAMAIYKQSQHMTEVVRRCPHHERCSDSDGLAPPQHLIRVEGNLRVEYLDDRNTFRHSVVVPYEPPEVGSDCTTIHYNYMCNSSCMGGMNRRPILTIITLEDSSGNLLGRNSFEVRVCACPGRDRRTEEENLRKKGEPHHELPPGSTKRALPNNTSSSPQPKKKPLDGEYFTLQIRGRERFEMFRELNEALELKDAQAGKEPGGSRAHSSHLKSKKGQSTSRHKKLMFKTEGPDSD
compound,measurement,setting,value
CCOC(=O)c1cccc(O)c1,outcome,[1],inactive
same,outcome,[2],inactive
same,outcome,[3],inactive
C=CC1CNC(=S)O1 (stereo not drawn),AC50,[1],10.6 µM (active)
same,outcome,[3],inactive
CCCCc1cc2ccccc2c(OCCN(C)C)n1,outcome,[4],inactive
CC1=CC(=O)CCC1,outcome,[5],inactive
Cc1ccc(O)c([C@H](CCN(C(C)C)C(C)C)c2ccccc2)c1,outcome,[4],inactive
O=C1CC(c2ccc(O)cc2)Oc2cc(O)cc(O)c21 (stereo not drawn),AC50,[1],0.742 µM (active)
same,outcome,[2],inactive
same,outcome,[3],inactive
O=S(=O)(O)CO,outcome,[4],inactive
C[C@H]1[C@H](NC(=O)C(=NOC(C)(C)C(=O)O)c2csc(N)n2)C(=O)N1S(=O)(=O)O,outcome,[4],inactive
CCCCOC(=O)c1ccccc1O,outcome,[1],inactive
same,AC50,[2],53.6 µM (active)
same,outcome,[3],inactive
O=c1cccc(O)[nH]1,AC50,[1],9.01 µM (active)
same,outcome,[2],inactive
same,outcome,[3],inactive
COc1c[nH]ccc1=O,outcome,[1],inactive
same,outcome,[3],inactive
C=CCC=CC,outcome,[4],inactive
Nc1ccc([N+](=O)[O-])c(N)c1,outcome,[4],inactive
Cc1ccc(N)cc1[N+](=O)[O-],outcome,[4],inactive
O=c1cc(O)cc[nH]1,outcome,[1],inactive
Oc1cccnc1,outcome,[1],inactive
same,outcome,[2],inactive
same,outcome,[3],inactive
CCCCC(CC)COC(=O)CC#N (stereo not drawn),outcome,[6],inactive
same,outcome,[4],inactive
same,outcome,[7],inactive
same,outcome,[8],inactive
same,outcome,[9],inactive
